The source of these data is ChEMBL document CHEMBL3988442, “University of Dundee, Small-Polar-MMV Screening Library” (2021).

Results with a measured potency or affinity are listed apart.

Sequence of Protein translocase subunit SecA (Escherichia coli (strain K12)) (P10408 whole entry): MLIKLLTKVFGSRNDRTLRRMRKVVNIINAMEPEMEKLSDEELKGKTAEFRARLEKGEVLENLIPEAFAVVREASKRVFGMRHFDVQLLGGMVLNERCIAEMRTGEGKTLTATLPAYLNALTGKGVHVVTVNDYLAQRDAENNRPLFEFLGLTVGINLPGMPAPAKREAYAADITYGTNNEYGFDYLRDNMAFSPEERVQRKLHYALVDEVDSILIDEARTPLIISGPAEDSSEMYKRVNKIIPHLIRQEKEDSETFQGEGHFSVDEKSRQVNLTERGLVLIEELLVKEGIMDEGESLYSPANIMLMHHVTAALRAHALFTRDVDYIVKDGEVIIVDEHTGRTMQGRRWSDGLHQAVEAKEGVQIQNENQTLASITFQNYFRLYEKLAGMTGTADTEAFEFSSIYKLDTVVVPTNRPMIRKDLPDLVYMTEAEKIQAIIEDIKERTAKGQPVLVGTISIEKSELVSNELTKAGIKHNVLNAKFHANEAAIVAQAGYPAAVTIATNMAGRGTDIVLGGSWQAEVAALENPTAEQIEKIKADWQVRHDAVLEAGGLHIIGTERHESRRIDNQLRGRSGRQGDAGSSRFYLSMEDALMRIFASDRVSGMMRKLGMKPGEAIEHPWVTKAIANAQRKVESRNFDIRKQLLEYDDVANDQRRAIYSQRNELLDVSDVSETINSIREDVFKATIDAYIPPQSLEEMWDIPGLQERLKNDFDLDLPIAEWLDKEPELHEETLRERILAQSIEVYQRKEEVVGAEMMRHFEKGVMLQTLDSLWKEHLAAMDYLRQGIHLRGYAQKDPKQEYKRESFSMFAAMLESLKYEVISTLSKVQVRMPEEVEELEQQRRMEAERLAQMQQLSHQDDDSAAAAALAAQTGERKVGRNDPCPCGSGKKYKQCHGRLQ

This assay addresses Protein translocase subunit SecA (Escherichia coli (strain K12)) (UniProt P10408). Briefly: Assay to Identify E. coli SecA ATPase Inhibitors. In kind it is functional. More on the design: scale not given: direction of the effect not stated beside the values. Particulars: 30 µM.
As for `CC(C)NC(=O)[C@@H](NC(=O)N1CCN(c2ccc(Cl)cc2)CC1)C(C)C`, the Percent Effect is -9.49%.

Take `CC(C)NC(=O)N1CCC2(C1)CN(c1ccsc1)C(=O)CN2C` (stereo not given): the Percent Effect is -2.47%.

`Cc1csc(Nc2nccnc2C2CCCN2C(=O)C(C)C)n1` (stereo not given): the Percent Effect stood at 1.4%.

Consider `CS(=O)(=O)NCc1ncn2c1CN(C(=O)CC1CCCC1)CCC2`, for which the Percent Effect was -1.59%.

Consider `c1ccc(CCNC2CCc3ncnn3C2)nc1` (stereo not given), for which the Percent Effect was -0.356%.

In the case of `CS(=O)(=O)N1Cc2ccccc2C2(CCN(C(=O)c3ccno3)CC2)C1`, the Percent Effect was 2.76%.

Consider `c1ccc(-n2ncc(CNC3CCc4ncnn4C3)n2)cc1` (stereo not given), for which the Percent Effect is -1.79%.

As to `O=C(NCCn1ccnc1)N1CCN(c2nccs2)CC1`, the Percent Effect is -0.752%.

As for `CCN1CCO[C@]2(CCC[C@H]2COCc2csc(C)n2)C1`, the Percent Effect is -5.1%.

Turning to `O=C(NCCCn1ccnc1)N1CCN(c2cccs2)CC1`, the Percent Effect is -5.79%.

With `CC1CN(CC2CCCCC2)CCN1c1ccc2nncn2n1` (stereo not given), the Percent Effect worked out at 3.17%.

For `CC(Cn1cccn1)NC(=O)NCc1cccs1` (stereo not given), the Percent Effect is -2.75%.

`CCn1nc(C)c(CCNC(=O)C2CCCN(CC(N)=O)C2)c1C` (stereo not given): the Percent Effect was -8.24%.

Turning to `CCn1ccnc1CNCC1CCCN1c1cccnn1` (stereo not given), the Percent Effect was -4.44%.

`CCC(=O)N(C)CC(=O)Nc1ccc(Br)cn1`: the Percent Effect is -6.29%.

With `Cn1ccc(CN2CCCC2c2ccc3c(c2)OCCCO3)cc1=O` (stereo not given), the Percent Effect is -1.37%.

In the case of `CCOc1ccc2[nH]c(=O)c(CN3CCC(O)CC3)cc2c1`, the Percent Effect was -8.45%.

For the molecule `c1ncn(CC2CN(Cc3noc(C4CC4)n3)CCO2)n1` (stereo not given), the Percent Effect was -7.36%.

In the case of `Cc1cccc(CN2C[C@@H]3CN(C(=O)[C@H]4CCCO4)C[C@@H]3C2=O)c1`, the Percent Effect is -6.54%.

For the molecule `CS(=O)(=O)c1cccc(C(N)c2ccc(F)c(F)c2)c1` (stereo not given), the Percent Effect was -6.37%.
